Consider 39 compounds from PubChem BioAssay (NCI).

The panel holds about 83,000 compounds, 20% with a hit somewhere; the sample as a whole holds those more often.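 Interpretation: 100, growth as untreated; towards 0, rising growth inhibition; 0, no net growth; 0 to -100, cell death. Compounds scoring below 10 were considered active.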 Unmarked numbers belong to inactive results. The source made the active and inactive calls.

In this assay the test system is SF-295 CNS. As to the kind of experiment: NCI-60 one-dose screen, 48 h (100 = growth as untreated, 0 = no growth, -100 = all killed). The note with it: 10 µM unless noted.
In the case of `Clc1nnc2c3ccccc3ccn12`, the growth is 104%. As to `COc1ccc(-c2nn(C(=O)NCCN(C)C)cc2-c2ccncc2)cc1Cl`, the growth was 24%. `CCN1C(=O)N(CC)C2C1NN=c1s/c(=C\c3ccco3)c(=O)n12` (centres undefined): the growth was 8.2% (active). On to `CC(C)N(C(=S)SSC(=S)N(C(C)C)C(C)C)C(C)C`, for which the growth was 101%. Consider `CC(C)=CC[C@@H]1CC2(CC=C(C)C)C(=O)C(OC3(C(=O)c4ccccc4)C(=O)C4(CC=C(C)C)C[C@@H](CC=C(C)C)C(C)(C)C(CC=C(C)C)(C4=O)C3=O)(C(=O)c3ccccc3)C(=O)C(CC=C(C)C)(C2=O)C1(C)C` (some centres undefined), for which the growth is -13.4% (active). For the compound `CCCCCCCCCCCCCCCC1=NCCN1`, the growth was 90.9%. Take `COc1cc([N+](=O)[O-])cc(OC)c1OC`: the growth is 110%. As for `NNC(=O)CSc1nc2scc(-c3ccccc3)c2c(=O)n1-c1ccccc1`, the figure is 144%. As for `C=CCN(CC#N)CC=C`, the figure is 108%. As for `CCOC(=O)Cn1c(-c2nonc2NC(=O)c2ccccc2F)nc2ccccc21`, the figure is 8.34% (active); as for `CCCCCCCOc1cccc(/C=C2\N=C3SCCCN3C2=O)c1`, 93.8%; as for `Cc1c2c(cc3c1[nH]c1ccccc13)C=NCC2`, 92.4%.

Take `COc1cc(OC)c(Cl)cc1N`: the growth is 135%.

As for `CS(=O)(=O)c1ccc(C(=O)Nc2ccc(Cl)c(-c3ccccn3)c2)c(Cl)c1`, the growth was 8.89% (active). Then `Cc1cc([N+](=O)[O-])c(C)cc1N`, with 109%; and `COc1cnc2c(c1)C(=O)c1c-2n(CCCN2CCNCC2)c(=O)c2cc(Cl)ccc12`, with 15.5%. As for `COc1cc(/C=C2\CN(C(=O)OC(C)(C)C)C/C(=C\c3ccc(O)c(OC)c3)C2=O)ccc1O`, the figure is 101%.

Consider `CCN1C(=O)C(C)C=C(C)C=C1C` (centres undefined), for which the growth is 59.8%. Consider `COCc1nc(NS(=O)(=O)c2ccc(N)cc2)nc(C)c1Br`, for which the growth is 93.6%. Then `O=c1c2cc(Br)cc(Br)c2nc(-c2ccc(Cl)cc2)n1/N=C\c1ccccc1F`, with 29.8%. Consider `CCCCCCCCCCCCCC1=NC(C)(C)CN1C(C)C`, for which the growth is -52.8% (active). Then `CCC(=O)OCc1ccc(OC)cc1`, with 101%; and `Fc1ccc(-c2cnc3nonc3n2)c(F)c1`, with 109%; and `O=S(=O)(Nc1ccc2ccccc2c1)N1CCCCC1`, with 64%. As for `CCn1c(Cc2ccccc2Nc2c(Cl)cccc2Cl)nnc1SCC(=O)Nc1cccc(OC)c1`, the figure is 81.9%; as for `CCN(CC)CC(=O)Nc1c(C)ccc(N)c1C`, 97%. As for `C=C1C[C@@]2(C)C(CC[C@]3(C)C2CC=C2C4CC(C)(C)C[C@@H](OC(=O)/C(C)=C\C)[C@]4(C(=O)O)CC[C@]23C)C(C)(C)C1=O` (some centres undefined), the figure is 59.8%.

Take `C=C1C(=O)O[C@H]2[C@H]1CC/C(COC(=O)NCc1cccc(OC)c1)=C\CC[C@@]1(C)O[C@@H]21`: the growth is 71.5%. Consider `CCCCOc1nc2ccccc2cc1/C=C/c1cc(/C=C/c2cc3ccccc3nc2OCCCC)n(-c2ccccc2)n1`, for which the growth is 114%. Then `CCCCc1nc(Cl)c(C2CC(c3ccc(S(N)(=O)=O)cc3)=NN2c2cc(Cl)cc(Cl)c2)[nH]1` (centres undefined), with 50.3%; and `O=C(N/N=C\c1cc(Br)ccc1O)c1ccncc1`, with 55.7%.

As for `CC(C)C/C=C/C=C/C(=O)N[C@@H](CC(N)=O)C(=O)N[C@@H]1C(=O)N[C@H](c2ccc(O)cc2)C(=O)N[C@H](CCCN)C(=O)N[C@H]([C@@H](C)O)C(=O)N[C@H](c2ccc(O)cc2)C(=O)N[C@H](c2ccc(O)cc2)C(=O)N[C@H]([C@H](C)O)C(=O)N[C@H](Cc2ccccc2)C(=O)N[C@H](CCCN)C(=O)N[C@H](c2ccc(O[C@H]3O[C@@H](CO)[C@@H](O)[C@@H](O)[C@H]3O[C@@H]3O[C@H](CO)[C@H](O)[C@H](O)[C@@H]3O)cc2)C(=O)N[C@H]([C@H](C)O)C(=O)N[C@H](c2ccc(O)cc2)C(=O)NCC(=O)N[C@H](CC(C)C)C(=O)N[C@H](C)C(=O)N[C@H](c2ccc(O)c(Cl)c2)C(=O)O[C@@H]1C(N)=O`, the growth was 20.1%. Then `CN(C)c1ccc(/C=C\c2cccc[n+]2C)cc1`, with 19%; and `COC(=O)CSc1ccc(Cl)cc1`, with 107%. Then `S=C(S)Oc1cccc2cccnc12`, with 110%. As for `O=C1NN(C(=O)c2ccccc2)C(c2ccc(Cl)c(Cl)c2)=C/C1=C\c1ccccc1[N+](=O)[O-]`, the figure is -37.5% [6.75 µM] (active). For `CCOC(=O)Nc1ccc2nc(Sc3ccc(Cl)cc3)sc2c1`, the growth was 29.1%.

Regarding `COc1cc(C2CC(c3cccc(Nc4ccnc5cc(Cl)ccc45)c3)=NN2C=O)cc(OC)c1OC` (centres undefined), the growth was -11.6% (active). Then `c1cn2cc(-c3ccc4ncn(C5CCCCC5)c4c3)nc(-c3ccc4c(c3)ncn4C3CCCCC3)c2n1`, with -86.5% (active).
